In PubChem BioAssay (EPA / NIEHS) one finds outcome and AC50 data, which are given here for 25 compounds.

Where “and” joins values, the source holds several entries; their conditions need not be identical. Equal entries are not always repeated. Records with an inconclusive call do not appear. Some compounds were tested as several samples or in several runs, with calls that do not always agree. Calls of active or inactive are those of the source. Rule for the calls, unless noted: active = hit-call score of the fitted dose curve at least 0.9, where 1 is the maximum; inactive = score below 0.9.

Read-out in assay [1]: Collagen I, COL1A1 (gene 1277)
Briefly: BSK_MyoF_CollagenI: BioMAP Diversity Plus: MyoF Assay for Collagen I Biomarker Activity (AID 2284238). Conditions: primary human lung fibroblasts. Summed up:
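ELISA readout of Collagen I after 24 h chemical treatment of primary human lung fibroblast cultures; gain of signal scored relative to DMSO vehicle baseline.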

Read-out in assay [2]: Collagen III, COL3A1 (gene 1281)
Kind of assay: BSK_MyoF_CollagenIII: BioMAP Diversity Plus: MyoF Assay for Collagen III Biomarker Activity (AID 2284239). Conditions: primary human lung fibroblasts. Summed up:
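Lung fibroblast culture; 24 h compound exposure; collagen III by ELISA; gain-of-signal fit vs DMSO baseline.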

Read-out in assay [3]: Interleukin 17F (IL17F), IL17F (gene 112744)
Briefly: BSK_BT_xIL17F: BioMAP Diversity Plus: BT Assay for Interleukin 17F (IL17F) Biomarker Activity (AID 2284243). Conditions: primary human B cells with PBMC. The method, boiled down: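 Secreted IL-17F, read on LumineX xMAP beads, was taken as the endpoint. Cultures combined human B cells and peripheral blood mononuclear cells, sampled 24 hours after dosing, with DMSO serving as negative control.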

Read-out in assay [4]: Actin alpha 1 (ACTA1), ACTA1 (gene 58)
Briefly: BSK_MyoF_ACTA1: BioMAP Diversity Plus: MyoF Assay for Actin alpha 1 (ACTA1) Biomarker Activity (AID 2284244). To be noted: primary human lung fibroblasts. Summed up: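 MyoF fibroblast system (human lung); a-SMA quantified via ELISA at 24 h; DMSO-normalised, gain-of-signal endpoint.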

Read-out in assay [5]: Interleukin 2 (IL2), IL2 (gene 3558)
Briefly: BSK_BT_xIL2: BioMAP Diversity Plus: BT Assay for Interleukin 2 (IL2) Biomarker Activity (AID 2284245). To be noted: primary human B cells with PBMC. The method, boiled down:
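Co-cultures of primary human B cells and PBMC are treated with chemical and sampled at 24 h. IL-2 secretion is quantified by Luminex xMAP, with DMSO-treated wells as baseline.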

Read-out in assay [6]: Basic fibroblast growth factor (bFGF), FGF2 (gene 2247)
Kind of assay: BSK_MyoF_bFGF: BioMAP Diversity Plus: MyoF Assay for Basic fibroblast growth factor (bFGF) Biomarker Activity (AID 2284246). To be noted: primary human lung fibroblasts. Summed up:
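Fibroblasts from human lung, 24 h dosing. bFGF by ELISA; gain of signal over DMSO.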

Read-out in assay [7]: Collagen IV, COL4A1 (gene 1282)
Briefly: BSK_MyoF_CollagenIV: BioMAP Diversity Plus: MyoF Assay for Collagen IV Biomarker Activity (AID 2284247). Conditions: primary human lung fibroblasts. Summed up: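 Lung fibroblasts (human primary) treated with chemicals were assayed after 24 h for Collagen IV using an ELISA, with DMSO serving as negative control and baseline for a positive-direction fit.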

A short description of assay [8]: CCTE_Mundy_HCI_hNP1_Casp3_7: CCTE's Caspase-Glo 3/7 Assay in human neuroprogenitor cells for Apoptosis, Mundy Lab (AID 2284240). Summed up:
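Luminescent caspase-3/7 readout, 26.5 h post-dose, in human neural progenitor cells from WA09 embryonic stem cells. Cells grew 40–44 h at 37 °C, 5% CO2 before chemical addition. Activity analysed as signal increase over DMSO baseline.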

The nature of assay [9]: CCTE_Mundy_HCI_hNP1_CellTiter: CCTE's Cell Titer-Glo 2 Assay in human neuroprogenitor cells for Viability, Mundy Lab (AID 2284241; active = hit-call score of the fitted dose curve at least 0.9, where 1 is the maximum). Summed up: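 Viability read as luminescent ATP content (CellTiter-Glo, 30 min room temperature) twenty-four hours after dosing, relative to DMSO. Cells: WA09-derived hNP1 neuroprogenitors on poly-L-ornithine/laminin, plated 40 to 44 hours before chemical.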
On the technique in general: In ATP-based viability assays light output follows the ATP content of the culture.

Take `Clc1cc(Cl)c(Cl)c(Cl)c1Cl`: the result in assay [1], in [2], in [3], in assay [4], in assay [5] and in assay [6] was inactive. Further, the outcome in assay [7] was inactive.
Consider `CCOC(=O)C1=NOC(c2ccccc2)(c2ccccc2)C1`, for which the outcome in assay [1], in assay [2], in [3], in assay [4], in assay [5] and in assay [6] was inactive. The result in [7] was inactive.
With `Nc1cccc(N)n1`, the result in [1], in assay [2], in assay [3], in assay [4], in assay [5] and in assay [6] was inactive. For the same compound, the result in [7] was inactive.
As for `COC(OC)(C(=O)c1ccccc1)c1ccccc1`, the result in assay [1], in [2], in [3], in assay [4], in assay [5] and in [6] was inactive. For the same compound, in assay [7], the result was inactive.
In the case of `CCCCCCCO`, the outcome in assay [1], in assay [2], in assay [3], in assay [4], in assay [5] and in [6] was inactive. Besides, the outcome in assay [7] was inactive.
Consider `CCOC(=O)C1=NN(c2ccc(Cl)cc2Cl)C(C)(C(=O)OCC)C1` (stereo not drawn), for which the outcome in [1], in assay [2], in assay [3], in assay [4], in assay [5] and in assay [6] was inactive. The result in [7] was inactive.
With `CC1(C)CC(O)CC(C)(C)N1[O]`, the result in assay [1], in [2], in [3], in assay [4], in assay [5] and in assay [6] was inactive. For the same compound, the outcome in assay [7] was inactive.
With `CCCCCCCCCCCC(C)=O`, the result in assay [1], in assay [2], in [3], in assay [4], in [5] and in assay [6] was inactive. For the same compound, the result in assay [7] was inactive.
On to `c1ccc2sc(SSN3CCOCC3)nc2c1`, for which the AC50 in assay [1] is 15.5 µM (active); in assay [2], 28.4 µM (active); in assay [3], 19.9 µM (active); in assay [4], 25.4 µM (active); in assay [5], 28.1 µM (active); in assay [6], 28.8 µM (active). In addition, in assay [7], the AC50 was 14.9 µM (active).
As to `O=C(O)C(F)(F)C(F)(F)C(F)(F)C(F)(F)C(=O)O`, the outcome in assay [1], in assay [2], in assay [8], in assay [9], in assay [3] and in [4] was inactive. The result in assay [5], in assay [6] and in [7] was inactive.
For `CC(C)CCCCCOC(=O)CS`, the result in [1], in assay [2], in assay [3], in assay [4], in assay [5] and in assay [6] was inactive. In [7], the result was inactive.
Regarding `CCOC(=O)/C=C\C(=O)OCC`, the result in assay [1], in assay [2], in assay [3], in [4], in assay [5] and in assay [6] was inactive. In [7], the outcome was inactive.
As to `CC=C(C)C=CC=C(C)C`, the result in assay [1], in assay [2], in assay [4] and in [6] was inactive. Besides, the AC50 was 24.9 µM (active) in [3], 28.5 µM (active) in [5] and 0.016 µM (active) in assay [7].
As for `COc1ccc(C(=O)c2ccccc2)c(O)c1`, the result in assay [1], in [2], in assay [3], in assay [4], in assay [5] and in [6] was inactive. The outcome in assay [7] was inactive.
Regarding `CCC1(C)C(=O)N(Cl)C(=O)N1Cl` (stereo not drawn), the outcome in assay [1], in assay [2], in assay [3], in assay [4], in assay [5] and in [6] was inactive. Moreover, the outcome in [7] was inactive.
With `CCCCCC1=CCCC1=O`, the result in assay [1], in assay [2], in [3], in assay [4], in assay [5] and in [6] was inactive. Moreover, in assay [7], the outcome was inactive.
`c1ccc2c(c1)[nH]c1ccccc12`: the result in assay [1], in assay [2], in assay [3], in [4], in assay [5] and in [6] was inactive. Moreover, in [7], the result was inactive.
Turning to `CCCCCCOC(=O)CCCCC(=O)OCCCCCC`, the outcome in assay [1], in assay [2], in [3], in [4], in [5] and in assay [6] was inactive. Also, the result in [7] was inactive.
In the case of `C=CC(=O)OCCCCCCOC(=O)C=C`, the AC50 was 34.4 µM (active) in assay [1]; 25.7 µM (active) in assay [2]; 9.47 µM (active) in assay [3]; 20 µM (active) in assay [4]; 9.78 µM (active) in assay [5]; 34.7 µM (active) in [6]. For the same compound, in assay [7], the AC50 was 3.31 µM (active).
With `Oc1ccc(/C=C/c2cc(O)cc(O)c2)cc1`, the result in assay [1], in assay [2], in [4], in assay [5], in assay [6] and in [7] was inactive. Besides, the AC50 in assay [3] was 23.9 µM (active).
In the case of `CC/C=C\CCOC(=O)c1ccccc1O`, the AC50 is 31.1 µM (active) in assay [1]; 36.1 µM (active) in [2]; 20 µM (active) in [3]; 30.7 µM (active) in [4]; 31.3 µM (active) in assay [6]; 33.2 µM (active) in [7]. For the same compound, in assay [5], the outcome was inactive.
Regarding `COc1ccc(C(=O)/C(Br)=C\C(=O)O)cc1`, the outcome in assay [1], in assay [2], in assay [6] and in assay [7] was inactive. Besides, the AC50 was 20 µM (active) in [2]; 26.5 µM (active) and 30.2 µM (active) in assay [3]; 28 µM (active) and 30.3 µM (active) in [4]; 23.2 µM (active) and 20 µM (active) in assay [5].
As for `Fc1ccc(Br)cc1`, the outcome in [1], in assay [2], in assay [3], in assay [4], in [5] and in assay [6] was inactive. In assay [7], the result was inactive.
For `C=CC(=O)NCOCCCC`, the outcome in [1], in [2], in assay [3], in assay [4], in assay [5] and in [6] was inactive. Further, in [7], the outcome was inactive.
As for `CC/C=C\C/C=C\C/C=C\CCCCCCCC(=O)OC`, the AC50 is 9.7 µM (active) in assay [1]; 10.6 µM (active) in assay [2]; 15.2 µM (active) in assay [3]; 6.98 µM (active) in [4]; 27.5 µM (active) in [5]; 9.83 µM (active) in [6]. Besides, the AC50 in assay [7] was 20 µM (active).

What is called AC50 is the concentration giving half of the maximal activity seen.
